Experimental data: ChEMBL document CHEMBL4513149, “CO-ADD screening of MMV (CH) - MMV compounds” (2021)
Results with a measured potency or affinity are listed apart.

Test system: Cryptococcus neoformans
Settings: Concentration 20 uM; ASSAY_TEST Inhibition of Fungal Growth; detection method Resazurin; Absorption (OD600-OD570); plate type 384well; NBS; CORNING #3640

First: CN(C)c1cc(NC(=O)Nc2ccccc2)c2ccccc2n1
Second: c1ccc(-c2cc(N3CCCCC3)c3ccccc3n2)nc1
The Inhibition of the first is higher: -2.57% for the first, -6.72% for the second.

Compared with `CCc1cc(=O)n(C)c(SC(C)C(=O)Nc2ccc(F)cc2)n1` (stereo unspecified), `Cc1ncc(-c2ccnc(Nc3ccc(S(C)(=O)=O)cc3)n2)n1C(C)C` [AZD-5438] is higher in Inhibition: -9.3% for the first, -6.72% for the second.

First: CC1CCCN(C(=O)C(C)Nc2cc(Cl)ccc2N2CCOCC2)C1 (stereo unspecified)
Second: CC1(C)Cc2c(c(N3CCOCC3)nc3snc(Br)c23)CO1
The Inhibition of the first is lower: -4.76% for the first, -2.44% for the second.

Compared with `CNc1snc(C)c1C(=O)NCCOc1ccc(OC)cc1`, `COc1ccc(Cn2cnc3c(-c4ccco4)nc(Cl)nc32)cc1` is lower in Inhibition: 1.78% for the first, -6.4% for the second.

Going from `Cc1cc(C)cc(COc2ccc3c(C)c(CCC(=O)O)c(=O)oc3c2C)c1` to `CCS(=O)(=O)N(Cc1ccco1)Cc1cc2ccc(C)cc2nc1O`, the Inhibition falls from -0.19% to -6.36%.

Compared with `CN1CCN(S(=O)(=O)c2ccc(-c3ccc4c(Nc5ncc(Cl)cn5)ccnc4c3)cc2)CC1`, `Nc1ncc(-c2ccc(C(F)(F)F)nc2)cc1-c1ccc(C(F)(F)F)nc1` is lower in Inhibition: -3.42% for the first, -5.78% for the second.

Compared with `CC(C)(C)OC(=O)N1CCN(c2cc(-c3ccc(Oc4ccccc4)cc3)n[nH]2)CC1`, `CC(C)(C)OC(=O)N1CCC(Cn2nc(-c3cnc4ccccc4c3)c3c(N)ncnc32)CC1` is lower in Inhibition: -7.43% for the first, -9.75% for the second.

First: CC(C)(C)n1nc(-c2ccccc2)c2c(N)ncnc21
Second: COc1ccc(CCN2CCC(NCc3cccc(N(C)C)c3)CC2)cc1
The Inhibition of the first is lower: -15.8% for the first, -2.71% for the second.
